From PubChem
SIRT5 block: inhibitors of human sirtuin-5 desuccinylase; Q9NXA8; Purified SirT5, succinyl-peptide AMC, trypsin-coupled fluorescence; inhibition, % at 15 µM; hit rate 1.1% among 330,000; in the data active = inhibition above about 15%
Target sequence (Q9NXA8 whole entry, looked up): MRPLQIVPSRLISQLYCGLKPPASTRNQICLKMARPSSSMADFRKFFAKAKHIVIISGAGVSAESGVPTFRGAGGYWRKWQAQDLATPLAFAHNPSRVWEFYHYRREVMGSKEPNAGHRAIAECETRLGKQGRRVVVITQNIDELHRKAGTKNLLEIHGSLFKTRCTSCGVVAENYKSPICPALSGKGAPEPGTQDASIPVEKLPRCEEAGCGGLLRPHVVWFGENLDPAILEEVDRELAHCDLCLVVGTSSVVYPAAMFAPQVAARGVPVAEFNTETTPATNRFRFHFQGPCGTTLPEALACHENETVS
CDK5 p35 inh: inhibitors of human CDK5/p35 kinase; Recombinant CDK5/p35, ADP-Glo luminescence, 60 min; inhibition, % at 10 µM; hit rate 0.01% among 330,000; AID 488839;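 active = highest replicate inhibition of at least 50% and at least 75% of replicates reaching 50%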
PglD inh: PglD (C. jejuni) enzyme inhibition | hit rate 0.098% among 360,000 | AID 602405 | inhibition, % at 12.5 µM | purified PglD enzyme, DTNB colorimetric CoA detection; in the data active = inhibition above about 16%, passing the limit was not always enough
PvdQ acylase: P. aeruginosa PvdQ acylase inhibition | purified PvdQ acylase, fluorescence plate reader | inhibition, % at 10 µM | hit rate 0.063% among 340,000; in the data active = inhibition above about 30%, passing the limit was not always enough
FGF22 binding: shifts melting point of recombinant human FGF22 | Q9HCT0 | recombinant FGF22 thermal shift, SYPRO orange fluorescence; percent of sucrose octasulfate shift, DMSO zero | AID 651658 | activity (Tm shift, normalised), % at 9.99 µM | hit rate 1.5% among 340,000;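 active = mean Tm shift, scaled 0 neutral to 100 positive control, at about 1.3% or above, every replicate too, limit read from the data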
dFosB act: mouse delta FosB homodimer activation | P13346 | purified delta FosB, TAMRA-CDK5 oligo fluorescence polarization; percent of positive-control signal above neutral wells | activation, % at 25 µM | hit rate 0.99% among 340,000;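 active = mean activation above about 17%, with every replicate also reaching it, limit read from the data, passing the limit was not always enough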
Target sequence (P13346 whole entry, looked up): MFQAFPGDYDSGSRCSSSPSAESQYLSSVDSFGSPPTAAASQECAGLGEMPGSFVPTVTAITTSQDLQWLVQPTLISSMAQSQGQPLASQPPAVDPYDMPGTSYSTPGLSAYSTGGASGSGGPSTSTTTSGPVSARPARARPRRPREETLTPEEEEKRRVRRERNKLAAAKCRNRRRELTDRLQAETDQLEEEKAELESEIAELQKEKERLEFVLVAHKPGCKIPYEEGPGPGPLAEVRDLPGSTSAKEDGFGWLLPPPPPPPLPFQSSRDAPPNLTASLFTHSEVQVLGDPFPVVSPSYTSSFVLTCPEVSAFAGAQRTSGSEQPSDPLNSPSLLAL
Of the large screens only hits and unclear results are named; the others gave an inactive call; ! = a repeat was not active. A selection: hits, their analogues and other compounds. The true share with any hit is near 2.8%.

CN(C)C(=O)c1cccc(-c2ccc([C@H]3[C@@H](CO)N4CCCCN(S(C)(=O)=O)C[C@@H]34)cc2)c1	SIRT5 block 40.8 (no result: CDK5 p35 inh, PvdQ acylase, dFosB act)
O=C(CSc1n[nH]c(=O)[nH]c1=O)NC1CC1	FGF22 binding 44 (no result: PglD inh)
CCOc1cc(/C=C2\C(=O)N(c3ccc(C(N)=O)cc3)N=C2C)ccc1OC(=O)c1cccs1	none (no result: SIRT5 block, FGF22 binding)
Cc1cc(CNC(=O)Cc2c(F)cccc2Cl)nn1C	SIRT5 block 23 (no result: PglD inh)
CN(C)C(=O)c1cccc(-c2ccc3c(c2)[C@H]2[C@H](CCN2C(=O)c2ccncc2)[C@H](CO)N3C)c1	none (no result: CDK5 p35 inh, PvdQ acylase, dFosB act)
C[C@@H]1CN([C@@H](C)CO)C(=O)c2cc(NC(=O)CCCCCC(=O)Nc3ccccc3N)ccc2O[C@@H]1CN(C)C(=O)Nc1ccc(F)cc1	none (no result: SIRT5 block, CDK5 p35 inh, PglD inh, PvdQ acylase, dFosB act)
O=C(Cc1ccccn1)N1CC[C@@H]2[C@H]1c1cc(-c3cccc(F)c3)ccc1N[C@@H]2CO	none (no result: CDK5 p35 inh, PvdQ acylase, dFosB act)
COc1ccc(NC(=O)Nc2ccc3c(c2)C(=O)N([C@@H](C)CO)C[C@@H](C)[C@H](CN(C)CC2CCCCC2)OCCCC[C@H](C)O3)cc1	none (no result: CDK5 p35 inh, PvdQ acylase, dFosB act)
C[C@@H]1CN([C@H](C)CO)C(=O)c2cccc(NC(=O)Nc3ccc(C(F)(F)F)cc3)c2O[C@H]1CN(C)C(=O)Nc1cccc2ccccc12	SIRT5 block 27 (no result: CDK5 p35 inh, PvdQ acylase, dFosB act)
CS(=O)(=O)N(Cc1ccc(Cl)cc1)c1ccc(C(=O)NCC2CCCO2)cc1 (stereo not drawn)	none (no result: PglD inh)
Cc1cccc(NC(=O)N2CCCC(CNC(=O)c3ccccc3Cl)C2)c1C (stereo not drawn)	SIRT5 block 30.5
COc1ccc(S(=O)(=O)Nc2ccc3c(c2)C(=O)N([C@H](C)CO)C[C@H](C)[C@@H](CN(C)S(=O)(=O)c2ccc(C)cc2)OCCCC[C@@H](C)O3)cc1	none (no result: CDK5 p35 inh, PvdQ acylase, dFosB act)
CCOC(=O)[C@]12CCC=C1N(Cc1ccccc1)C(=O)[C@H](CC(=O)NCc1cccs1)C2	none (no result: SIRT5 block, CDK5 p35 inh, PglD inh, PvdQ acylase, dFosB act)
CCn1c(=O)c(C(=O)CN2CCN(S(=O)(=O)c3ccc(C)cc3C)CC2)c(N)n(Cc2ccccc2)c1=O	SIRT5 block 23.5, dFosB act inconclusive
C[C@H](CO)N1C[C@H](C)[C@@H](CN(C)CC2CCCCC2)Oc2ccc(NC(=O)C3CC3)cc2CC1=O	none (no result: CDK5 p35 inh, PvdQ acylase, dFosB act)
O=[N+]([O-])c1ccc(/C=N/Nc2nc(N3CCCCC3)nc(N3CCCCC3)n2)cc1	none (no result: PglD inh)
CC(C)NC(=O)Nc1ccc2c(c1)C(=O)N([C@H](C)CO)C[C@H](C)[C@@H](CN(C)C(=O)Nc1ccccc1)OCCCC[C@@H](C)O2	none (no result: CDK5 p35 inh, PvdQ acylase, dFosB act)
COc1ccc2sc3cccc(NCCN(C)C)c3c(=O)c2c1	none (no result: CDK5 p35 inh, PglD inh, PvdQ acylase, dFosB act)
O=C(Cc1cccs1)N=Nc1c(O)[nH]c2ccccc12	none
CCCCNC(=NCc1cccc(C(F)(F)F)c1)Nc1ccccc1	SIRT5 block 20
Cc1ccc(SCC(=O)NNC(=O)c2ccccc2)cc1C	none
COc1ccc(C(=O)N/C(=C\c2cccc([N+](=O)[O-])c2)C(=O)Nc2cccc(C(=O)O)c2)cc1	FGF22 binding 43 (no result: PglD inh)
Cc1ccc(C)n1-c1ccc(C(=O)NCc2ccncc2)cc1	FGF22 binding 44 (no result: PglD inh)
Cc1nc(S(=O)(=O)NC2CCCCC2)c(C#N)c(C)c1Cl	none (no result: SIRT5 block, FGF22 binding)
O=C(N[C@H]1CC[C@H](CCNS(=O)(=O)c2ccc(Cl)cc2)O[C@H]1CO)c1cnccn1	SIRT5 block 32 (no result: CDK5 p35 inh, PvdQ acylase, dFosB act)
CCC(=O)N1C[C@@H](C)[C@H](OC)CN(C)C(=O)c2cc(NC(=O)Nc3ccccc3)ccc2OC[C@H]1C	none (no result: SIRT5 block, CDK5 p35 inh, PvdQ acylase, dFosB act)
Cc1ccc(NS(=O)(=O)c2ccc(C(=O)NCC3CCCO3)cc2)cc1 (stereo not drawn)	FGF22 binding 44 (no result: PglD inh)
O=C(O)CC(C(=O)O)N1C(=O)/C(=C/C=C/c2ccco2)SC1=S (stereo not drawn)	SIRT5 block 30.2
COc1ccccc1NC(=O)N1CCCCN2[C@@H](CO)[C@H](c3ccc(-c4cccc(F)c4)cc3)[C@@H]2C1	none (no result: CDK5 p35 inh, PvdQ acylase, dFosB act)
Cc1ccc(S(=O)(=O)Nc2ccc3c(c2)CC(=O)N([C@@H](C)CO)C[C@@H](C)[C@H](CN(C)Cc2ccc(Oc4ccccc4)cc2)O3)cc1	SIRT5 block 22 (no result: CDK5 p35 inh, PvdQ acylase, dFosB act)
C[C@@H]1CN([C@@H](C)CO)C(=O)c2cc(NC(=O)c3ccncc3)ccc2O[C@H]1CN(C)Cc1ccc(Oc2ccccc2)cc1	SIRT5 block 16 (no result: CDK5 p35 inh, PvdQ acylase, dFosB act)
C[C@@H]1CCCCO[C@@H](CN(C)C)[C@H](C)CN([C@@H](C)CO)C(=O)c2cc(NC(=O)CCC(F)(F)F)ccc2O1	SIRT5 block 17.2 (no result: CDK5 p35 inh, PvdQ acylase, dFosB act)
CCOC(=O)C1=CN(Cc2cccc(Br)c2)S(=O)(=O)N(C)C1C (stereo not drawn)	SIRT5 block 42
O=C(N[C@H]1CC[C@H](CCn2cc(-c3ccccn3)nn2)O[C@H]1CO)c1ccc(F)cc1	none (no result: CDK5 p35 inh, PvdQ acylase, dFosB act)
O=C(NCC1(c2ccccc2)CCCC1)c1ccccc1Br	none (no result: PglD inh)
Cc1ccc(NC(=O)C(OC(=O)c2ccc(O)cc2)c2ccccc2)cc1Cl (stereo not drawn)	FGF22 binding 78
COc1cc(/C=N\NC(=O)c2ccc(-c3ccccc3)cc2)cc(OC)c1O	none
CO[C@H]1CN(C)C(=O)c2cc(NC(=O)C3CCCC3)ccc2OC[C@@H](C)N(CC2CC2)C[C@@H]1C	none (no result: CDK5 p35 inh, PvdQ acylase, dFosB act)
O=C(N/N=C/C=C/c1ccccc1)c1cccs1	FGF22 binding 43 (no result: PglD inh)
CC1CC(C)(C)NC(=S)O1 (stereo not drawn)	FGF22 binding 43.4! (no result: PglD inh)
CCNC(=O)[C@@H]1[C@@H](CO)[C@@H]2Cn3c(ccc(-c4ccc(F)cc4)c3=O)[C@H]1N2C(=O)C1CC1	none (no result: CDK5 p35 inh, PvdQ acylase, dFosB act)
O=C(Nc1ccc(N2CCCC2)c(Cl)c1)c1ccc([N+](=O)[O-])o1	FGF22 binding 43.4 (no result: PglD inh)
COc1cc(C2C(C#N)=C(N)Oc3c2ccc2ccccc32)ccc1OCC(=O)Nc1cccc(C)c1 (stereo not drawn)	none
O=C(Nc1ccccc1NC(=O)c1csnn1)c1csnn1	FGF22 binding 43 (no result: PglD inh)
Cc1ccc(S(=O)(=O)NCC(=O)OCC(=O)NCc2ccc(F)cc2)cc1	SIRT5 block 34 (no result: PglD inh)
CCCCC(C(=O)O)C(C)CC(=O)Nc1nncs1 (stereo not drawn)	FGF22 binding 43
CC1CN(C2=Nc3cccc4cccc2c34)CC(C)O1 (stereo not drawn)	none
C[C@H](CO)N1C[C@H](C)[C@H](CN(C)C(=O)c2ccncc2)Oc2cc(C3=CCCC3)ccc2S1(=O)=O	none (no result: CDK5 p35 inh, PvdQ acylase, dFosB act)
Clc1ccc2c(NNc3ccccc3Cl)ccnc2c1	none (no result: SIRT5 block, FGF22 binding)
CCN1CCN(C(=S)c2ccc(OC)cc2)CC1	FGF22 binding 43.4
CC(C(=O)NC1C(=O)N2C(C(=O)O)=C(CSc3nnnn3C)CSC12)n1cc(Cl)cn1 (stereo not drawn)	FGF22 binding 43 (no result: PglD inh)
CCCNC(=O)Nc1ccc2c(c1)C(=O)N(C)[C@H]1CC[C@@H](CC(=O)NCCCN(C)C)O[C@H]1CO2	none (no result: CDK5 p35 inh, PvdQ acylase, dFosB act)
CCN(CC)C(=O)C(=O)c1ccn(-c2c(C)csc2C(=O)OC)c1	FGF22 binding 43
COc1ccc(S(=O)(=O)N(CC(=O)NCc2ccco2)c2ccccc2)cc1	none (no result: SIRT5 block, FGF22 binding)
Cc1cc(C)n(CC(O)Cn2c3ccc(Br)cc3c3cc(Br)ccc32)c(=O)n1 (stereo not drawn)	dFosB act 20 (no result: SIRT5 block, PglD inh, FGF22 binding)
O=C(CCN1CCCCC1)NCC[C@@H]1CC[C@@H](NC(=O)C2CCCCC2)[C@H](CO)O1	none (no result: CDK5 p35 inh, PglD inh, PvdQ acylase, FGF22 binding, dFosB act)
COc1ccc(C(CNC(=O)c2cccc(S(=O)(=O)N3CCc4ccccc43)c2)N(C)C)cc1 (stereo not drawn)	FGF22 binding 43.0 (no result: SIRT5 block)
NS(=O)(=O)c1ccc(NC(=O)c2ccc(CNS(=O)(=O)c3cc(C(F)(F)F)ccc3Cl)cc2)cc1	dFosB act 108
CN(C)CCNc1ccc2ncn3c4ccc(O)cc4c(=O)c1c23	dFosB act 63.9 (no result: PglD inh)
CC(C)(Sc1ccc(CCN(CCCCC2CCCCC2)C(=O)NC2CCCCC2)cc1)C(=O)O	SIRT5 block 26
Cc1ccccc1C(=O)NC1CCN(CC(=O)Nc2ccc3c(c2)OCCO3)CC1	none (no result: PglD inh)
CCC(=O)NC[C@@H]1[C@@H](c2ccc(-c3cccc(F)c3)cc2)[C@H](CO)N1C(=O)CC	none (no result: CDK5 p35 inh, PvdQ acylase, dFosB act)
